PGE2 EP2 inh = blocks the human prostaglandin E2 receptor EP2. 260,000 compounds, 0.52% hits. inhibition, % at 25 µM. AID 1422. C6 glioma cells expressing human EP2, cAMP TR-FRET; cells stimulated with saturating PGE2;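 active = percent inhibition above 40 after rounding to a whole number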;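 also: rat C6 glioma host cells with rolipram phosphodiesterase inhibitor present; the protocol text gives 20 µM as final concentration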
Target sequence (P43116 whole entry, looked up): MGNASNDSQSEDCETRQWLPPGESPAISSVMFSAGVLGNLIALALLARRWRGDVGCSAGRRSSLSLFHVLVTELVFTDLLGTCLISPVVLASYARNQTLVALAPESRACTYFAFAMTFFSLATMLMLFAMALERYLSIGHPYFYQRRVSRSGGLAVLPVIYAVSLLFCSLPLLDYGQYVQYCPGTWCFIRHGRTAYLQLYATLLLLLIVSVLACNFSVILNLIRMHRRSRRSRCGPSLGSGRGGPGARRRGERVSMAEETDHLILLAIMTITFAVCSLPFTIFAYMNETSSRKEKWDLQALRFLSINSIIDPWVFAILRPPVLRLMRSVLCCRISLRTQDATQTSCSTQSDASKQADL
KCC2 mod = modulates chloride dependent transport by human KCC2. Q9H2X9. KCC2 cells, thallium flux FluoZin-2 fluorescence. B-score of Tl+ flux slope (higher = more flux/activation; lower = inhibition) at 10 µM. 190,000 compounds, 2.2% hits;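 active = thallium flux slope and its plate-corrected score both differing from the plate sample mean at a set confidence after two filtering rounds, in either direction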;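 also: slope of fluorescence scaled to starting intensity during 10 to 20 s after thallium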
S1P3 antag-1 = antagonists of human S1P3 receptor. 170,000 compounds, 0.27% hits. inhibition, % at 4.98 µM. AID 485. CHO S1P3 NFAT-BLA reporter, FRET fluorescence, antagonist mode;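 active = inhibition above the plate cutoff, the mean inhibition of test wells on that plate plus 3 SD, cut at about 28% in these data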;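 also: cells challenged with S1P at its EC80 of 0.8 µM; blue over green emission ratio from cleaved BLA substrate after 4 h stimulation; 0% = S1P-stimulated wells and 100% = unstimulated DMSO-only wells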
Target sequence (Q99500 whole entry, looked up): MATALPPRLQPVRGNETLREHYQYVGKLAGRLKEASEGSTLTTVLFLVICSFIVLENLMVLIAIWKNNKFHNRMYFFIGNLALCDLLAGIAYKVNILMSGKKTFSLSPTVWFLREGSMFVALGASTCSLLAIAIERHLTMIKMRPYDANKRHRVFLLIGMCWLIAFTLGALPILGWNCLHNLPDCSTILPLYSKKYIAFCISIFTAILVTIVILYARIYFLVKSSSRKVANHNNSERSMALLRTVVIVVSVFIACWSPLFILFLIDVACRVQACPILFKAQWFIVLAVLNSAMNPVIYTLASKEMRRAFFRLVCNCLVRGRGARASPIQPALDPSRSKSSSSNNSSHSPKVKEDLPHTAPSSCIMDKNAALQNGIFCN
EP2 modulator = modulators of human EP2 prostaglandin E2 receptor; P43116; 260,000 compounds, 0.83% hits; induction, % at 25 µM; EP2-expressing cells, cAMP HTRF FRET, PGE2 co-stimulation;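 active = compounds whose cAMP rise, as percent of the full-agonist control response, exceeds 60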;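 also: rat C6 glioma line stably carrying human EP2 under a CMV promoter; the protocol text gives 20 µM as final concentration; 100% = response of wells given 1 µM PGE2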
S1P3 antag-2 = human S1P3 receptor antagonism, confirmation | 240 compounds, 30% hits | CHO S1P3 NFAT-BLA reporter, FRET, antagonist mode | shares compounds with S1P3 antag-1 | inhibition, % at 4.98 µM;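 active = inhibition above the hit threshold that was computed for the earlier primary screen, cut at about 30% in these data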;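 also: 0% = S1P-stimulated wells and 100% = unstimulated DMSO-only wells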
EP2 confirm = EP2 receptor cAMP induction, counter-screens negative. calls only at 20 µM (by protocol). C6 glioma EP2 cells, cAMP HTRF induction; plus low (about EC15) PGE2 agonist. shares compounds with EP2 modulator. 1,300 compounds, 47% hits;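 active = cAMP induction above 50% in the main assay while under 30% in all four parallel counter assays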;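 also: rat C6 glioma cells stably expressing human EP2 receptor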
KCC2 secondary = confirmation of human KCC2 transport modulators | normalised thallium flux (F/F0 slope) at 10 µM | HEK293-KCC2, thallium flux, FluoZin2 fluorescence; hits give high values | shares compounds with KCC2 mod | 3,700 compounds, 15% hits;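 active = thallium flux slope above the same plate's solvent-only control mean plus 3 SD; inconclusive = the two replicate wells disagree; inactive = no significant difference from solvent-only control wells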
KCC2 bumet counter = thallium flux despite bumetanide block in KCC2 cells, secondary assay 3. HEK293-KCC2 + bumetanide/ouabain, thallium flux FluoZin2; hits give high values. 3,700 compounds, 49% hits. normalized thallium flux at 10 µM. shares compounds with KCC2 mod;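 active = thallium entry rate above the same plate's blocked-transporter control wells by more than 3 SD; inconclusive = the two repeat wells disagree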;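 also: raw slope of fluorescence over initial fluorescence between 10 and 20 s after thallium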
KCC2 secondary2 = KCC2 (human) modulation, second secondary assay. normalized thallium flux at 10 µM. shares compounds with KCC2 mod. HEK293-KCC2, thallium flux FluoZin2 fluorescence; actives lie on both sides; F/F0 rise rate, 10–20 s post-thallium. 3,700 compounds, 23% hits. AID 1715;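 active = thallium flux slope more than 3 SD above or below the plate's solvent-only control mean, mostly below; inconclusive = the two repeat wells disagreed; inactive = no significant shift from solvent-only controls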;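 also: raw slope with 0.1% DMSO as baseline and bumetanide as block control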
HEK counter1 = parental HEK flux effect, counter-screen; 3,700 compounds, 46% hits; shares compounds with KCC2 mod; HEK293 parental cells, thallium flux FluoZin2, ouabain; baseline-ratio fluorescence slope, 10–20 s after thallium; AID 1716; thallium flux rate (normalised fluorescence) at 10 µM;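 active = thallium flux rate significantly above the same plate's solvent-only control wells, beyond their mean plus 3 SD; inconclusive = the two replicate wells gave conflicting results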
KCC2 ouabain = KCC2 (human) modulation, ouabain retest | 3,700 compounds, 48% hits | raw Tl+ flux slope (below DMSO = inhibition, above = activation) at 10 µM | HEK293-KCC2, thallium flux FluoZin2 fluorescence; bidirectional: low = inhibitor, high = activator | shares compounds with KCC2 mod;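 active = thallium flux slope beyond 3 SD from same-plate DMSO control mean in most replicates, usually higher, sometimes lower; inconclusive = repeat tests gave conflicting results; inactive = no significant difference from controls in most replicates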;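 also: slope of initial-normalized fluorescence between seconds 10 and 20 after thallium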
HEK counter2 = counter-screen for KCC2 modulators: effect in parental HEK293 cells; shares compounds with KCC2 mod; thallium flux FluoZin-2 fluorescence slope; thallium flux slope at 10 µM; 3,700 compounds, 33% hits; AID 1718;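 active = thallium flux slope above the same plate's solvent-control mean plus 3 SD in both duplicate wells; inconclusive = duplicate wells that disagreed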;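 also: run without ouabain in cells lacking the KCC2 cotransporter; slope of fluorescence scaled to its starting value between 10 and 20 s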
Numbers without * were called inactive; i = inactive; ? = inconclusive; / = no result given; + = active, no number. Sampled rows, rich in hits. Any-hit rate of the full collection: about 3.1%.

SMILES	PGE2 EP2 inh	KCC2 mod	S1P3 antag-1	EP2 modulator	EP2 confirm	others
CCCCc1nc(N2CCOCC2)c(C#N)c2c1CCCC2	10.8	-1.2	/	79.2*	i
COC(=O)CN1C(=O)C(O)=C(C(C)=O)C1c1cccc(F)c1 (configuration not stated)	6.0	/	/	-7.4	/
COc1ccc(C(O)CN2CCC3(CC2)CC(O)c2cc(C)ccc2O3)cc1 (configuration not stated)	8.3	/	/	-108.0	/
CC1CN(C(=O)c2ccccc2Nc2ccc(SC(F)F)cc2)CC(C)O1 (configuration not stated)	7.7	0	10.8	8.3	/
Cc1ccccc1CSCCNS(C)(=O)=O	6.5	/	/	6.1	/	KCC2 secondary=0.0165;KCC2 bumet counter=0.0048;KCC2 secondary2=0.0295;HEK counter1=0.00746;KCC2 ouabain=0.0165;HEK counter2=0.0094
COc1ccc(C2CC(C(F)(F)F)n3nc(C(N)=O)c(Cl)c3N2)cc1OC (configuration not stated)	3.7	0.0728	2.2	74.8*	i
CCc1ccccc1NC(=O)/C(=C/c1ccco1)c1ccccc1	4.9	-1.43	/	67.8*	+
O=P(c1ccccc1)(c1ccccc1)c1nc(-c2ccccc2)oc1NCc1ccccc1	9.0	1.32	-5.9	94.3*	+
Cc1nccn1CC(C)C(=O)N1CCCC(n2nc(-c3cccs3)ccc2=O)C1 (configuration not stated)	/	/	/	11.1	/
O=c1[nH]c(/C=C\c2cc3ccccc3oc2=O)nc(O)c1[N+](=O)[O-]	14.2	/	/	14.0	/
CCC1COC(c2cccn2Cc2ccc(Cl)cc2)=N1 (configuration not stated)	3.2	0.54	-10.0	65.5*	i
Cc1ccc(C)n1-n1c(C)nc2scc(-c3cccs3)c2c1=O	2.3	0.545	-10.6	55.5	i
N#CC1=C(S)N(c2ccccc2)C2(CCCCC2)NC1=O	13.5	1.03	-3.7	70.9*	i
CCOC(=O)CCN(Cc1sccc1C)S(=O)(=O)c1ccc(F)cc1	2.0	-0.00246	/	81.4*	i
CCOC(=O)C1CCN(c2c(C(=O)c3ccccc3)cnc3ccc(Cl)cc23)CC1	8.9	0.00508	-16.8	81.3*	+
Cc1ccc(OCc2nnc(SCC(=O)NC(C)(C)C)n2C)cc1	9.6	/	/	5.5	/
CC(C)Cc1nc(N2CCCCC2)c(C#N)c2c1CCC2	16.9	/	/	88.6*	i
Cc1ccccc1C1(O)CCN(Cc2cnn(Cc3ccccc3)c2C)CC1	10.7	/	/	-47.6	/
CCN1CCCC1CN(Cc1cccs1)Cc1cn(CC)nc1C (configuration not stated)	5.5	/	/	1.7	/
CC(=O)NNC(=S)NC(=O)c1ccccc1	3.6	-0.055	2.5	11.5	/
O=C(NCC1CCCO1)C(c1cccs1)N(Cc1ccccc1)C(=O)c1ccc(-c2ccccc2)[nH]1 (configuration not stated)	8.4	-4	-3.8	60.0	/
CC(C)C(=O)Nc1ccc(N2CCN(C(=O)c3ccccc3)CC2)cc1	8.9	/	/	-11.1	/
Cn1c(=O)[nH]c(=O)c2c1nc(CN1CCN(c3cccc(Cl)c3)CC1)n2CCCc1ccccc1	5.6	1.23	2.2	70.2*	+
CC(C)=CCC/C(C)=C/CC/C(C)=C/CSc1ccccc1C(=O)O	9.1	/	/	73.4*	i
Brc1ccc(Cn2c(-c3cncs3)nc3ccccc32)cc1	1.6	-0.776	/	69.8*	i
SMILES	PGE2 EP2 inh	KCC2 mod	S1P3 antag-1	EP2 modulator	EP2 confirm	others
Cc1cc2c3c(c1)C1(SCC(=O)N1c1ccc(F)cc1)C(=O)N3C(C)(C)CC2C (configuration not stated)	2.5	-0.829	/	66.5*	i
CCOP(=O)(OCC)c1nc(-c2ccccc2)oc1NCc1ccccc1	4.4	-1.79	3.5	80.8*	+
COc1ccc(-n2c(=S)[nH]c3cc(C(=O)O)ccc3c2=O)cc1	1.4	-0.553	6.7	19.0	/
Fc1ccc(-c2n[nH]c(=S)c3ccccc23)cc1	4.9	13.8*	65.0*	18.9	/	S1P3 antag-2=-14.4;KCC2 secondary=0.0108;KCC2 bumet counter=0.0211*;KCC2 secondary2=0.0335;HEK counter1=0.0162*;KCC2 ouabain=?;HEK counter2=0.0131*
O=C(O)c1cc2c(s1)-c1ccccc1OC2	11.6	0.222	/	85.6*	i
O=C(/C=C/c1cn(CC(O)CN2CCCCC2)c2ccccc12)c1cccs1 (configuration not stated)	2.4	4.63*	31.5*	-49.3	/	S1P3 antag-2=8.8;KCC2 secondary=0.00833;KCC2 bumet counter=0.00585;KCC2 secondary2=0.0242*;HEK counter1=0.0068;KCC2 ouabain=0.0163*;HEK counter2=0.00838
c1ccc(Cc2nc3ccccc3n2Cc2ccccc2)cc1	3.2	-1.35	/	75.2*	+
COc1ccc(-c2n[nH]c(=S)n2-c2cc(OC)ccc2OC)cc1	2.1	/	9.0	32.1	/
C(=N\NC1=Nc2cccc3cccc1c23)/c1ccccn1	8.8	-4.38*	29.5*	-58.6	/	S1P3 antag-2=18.8;KCC2 secondary=?;KCC2 bumet counter=0.00499;KCC2 secondary2=0.0274;HEK counter1=0.0061;KCC2 ouabain=0.016*;HEK counter2=0.00942
CCCCOP(=O)(OCCCC)C(Nc1ccccc1)c1ccc2c(c1)OCO2 (configuration not stated)	5.8	0.189	21.7	69.5*	i
CC1CCCCN1C(=O)CSc1nc(-c2ccc(F)cc2)cc(C(F)(F)F)n1 (configuration not stated)	13.4	/	/	21.7	/
Cc1cccc2cc(CN(Cc3nnnn3Cc3ccc(F)cc3)C3CCCCC3)c(=O)[nH]c12	19.5	/	/	-9.8	/
O=C(Nc1ccc(F)cc1)N1CCCC(c2nc(-c3cccnc3)n[nH]2)C1 (configuration not stated)	/	/	/	-10.9	/
CN(/N=C/C=C/c1ccccc1)C1=NS(=O)(=O)c2ccccc21	3.4	-1.79	-22.9	82.3*	+
CC(C)c1ccc(NC(=O)c2cccnc2)cc1	17.0	-0.586	14.2	3.2	/
O=C(COc1ccc(Br)cc1)N/N=C1/SCC(=O)N1Cc1ccco1	3.7	-0.618	3.7	-15.6	/
Cc1ccc2c(c1)N(Cc1cccc(Cl)c1)C(=O)c1cccnc1O2	7.3	-1.07	-18.8	71.0*	+

Screening data (PubChem)
